One assay has as its target L1TD1. Description: pooled miR-30 sensor sort-seq; sequence = guide strand. To be noted: shRNA.
In turn, TTAAATCTAATACCGGAGCTAT yielded a sensor-assay potency score (higher = more potent) of -1.12.

ATTTGCTGAAACTCTGTCCTAC displayed a sensor-assay potency score (higher = more potent) of 0.491.

Consider TTGGATGTTAGTTCTTCTGTGT, for which the sensor-assay potency score (higher = more potent) worked out at 0.173. TACTTCTCAAGTTTTCTTCTGT gave a sensor-assay potency score (higher = more potent) of 0.707. On the same count and under the same terms, the same measure for TTGATCTTCTAGACTGTCTATT: -0.179; for TTCTTTGACAAATTCATCCTCT: 0.858; for ATCATTACTATTGTATTCGTTA: -0.576. Still for that read-out and setting: the value for TTTGATCTTCTAGACTGTCTAT was -0.16. On the same count and under the same terms, the same measure for TCTTTCTTCAAGTATGTCCATT: -0.922; for TATTTCTCCAGCTCTATGCTTT: -0.459.

For the next assay, the target named is LAMA2. The description is as above. As to conditions: shRNA.
In turn, TAGTTTATTGTAATTCTTCTTC gave a sensor-assay potency score (higher = more potent) of -0.313. Same read-out and setting: the value for TTACATATCAGACAGGAGCCAG was -0.545; that for TAAATGTCAACTGTCCTCCTAC was 0.301. On the same count and under the same terms, the value for TTGAGTTTATCTATTAGCCGGT was 0.45; that for TATCCAAGAAGTCTTCTCGGGT was -0.905; that for TTTATTGTAATTCTTCTTCAGG was -0.611.

Sequence TTGATTGCAGATTCGACACTGC displayed a sensor-assay potency score (higher = more potent) of 0.517. The sequence TTAAGTAACAATACATTAGTAT displayed a sensor-assay potency score (higher = more potent) of -0.0119. Same read-out and setting: the same measure for TTACATAATAGGCCTGTCCAGT: -0.57; for TACATCTTTAGCTGTGTCGTTG: -0.19.

TTTGTGAGCAAACATCATCAAG displayed a sensor-assay potency score (higher = more potent) of -1.56.

TTTGAGTTTATCTATTAGCCGG came in with a sensor-assay potency score (higher = more potent) of -0.671.

Another assay concerns the target LAMB3. Described as above. As to conditions: shRNA.
For the sequence TTTTTTGACTTTGAGTTGCTGG, the sensor-assay potency score (higher = more potent) is 0.33.

For the sequence TAGGTCACAGCGCTCTCCCTGC, the sensor-assay potency score (higher = more potent) is -0.878. On to TAGGCTGTGCTCAGCATCCGGA, for which the sensor-assay potency score (higher = more potent) is -0.616.

Turning to TCTTCTGCAGAACAGTAGCTGA, the sensor-assay potency score (higher = more potent) is -1.16. Same read-out and setting: the value for TTTGCATCTAGGATCCGGGAGG was -1.03; that for TCTTGAAGCTGGAATCTCCTGT was 0.664; that for TTTGACTTTGAGTTGCTGGAAT was -0.395. On the same count and under the same terms, the same measure for TTACTAGCTACACACCAGGGGT: -0.82. In turn, TCTGACATCTTCCTCCATCTGG had a sensor-assay potency score (higher = more potent) of -0.297. Still for that read-out and setting: the value for TTATTCTCTCAAATCCCTCTTG was -0.105.

Consider TATTTTTTCAAACTGCTCCCTC, for which the sensor-assay potency score (higher = more potent) turned out to be 0.433. In turn, TTCTGCAGAACAGTAGCTGAGT gave a sensor-assay potency score (higher = more potent) of -0.497.

In a further assay the target is LAMB4. Described as above. As to conditions: shRNA.
TTTGTTAGTCCTGTAGTGCTTG displayed a sensor-assay potency score (higher = more potent) of 0.084. Still for that read-out and setting: the value for TTTGTCTTCTAACAGAGTCATG was -1.42.

The sequence TAGTCCTGTAGTGCTTGTCTTA registered a sensor-assay potency score (higher = more potent) of -1.22. Same read-out and setting: the same measure for TATTTTGACAAGTTCATCGGTT: 0.404; for TTGCTCTTTCTATTGTATCTTT: -0.796; for TTAGCTGTTTAACTTTTCCTAA: -0.989.
Further: reference of the scale not given here.
